Our source for the cytotoxicity call values is the antibiotic and cytotoxicity screens of Wong et al. (2023).

Out of some 39,000 compounds screened, about 1,500 (3.8%) were called active. The list comes from a sample in which actives are over-represented; it also holds similar structures and randomly drawn compounds.

The test system of the assay is HSkMC (human skeletal muscle cells). Briefly: cytotoxicity call (relative viability < 0.9). To be noted: 10 µM.
For the molecule `Cc1noc(C)c1S(=O)(=O)Nc1ccc2c(c1)C(=O)N([C@@H](C)CO)C[C@H](C)[C@@H](CN(C)Cc1ccc(Cl)c(Cl)c1)OCCCC[C@H](C)O2`, the cytotoxicity call is “inactive”. As for `C[C@H]1CN([C@@H](C)CO)C(=O)Cc2cc(NC(=O)Cc3cn(C)c4ccccc34)ccc2O[C@H]1CN(C)Cc1ccc(C(=O)Nc2ccccc2N)cc1`, the cytotoxicity call was “inactive”. Regarding `C[C@@H]1CCCCO[C@H](CN(C)CC2CC2)[C@H](C)CN([C@@H](C)CO)C(=O)c2cc(NC(=O)Nc3cccc4ccccc34)ccc2O1`, the cytotoxicity call is “inactive”. Consider `Nc1ccn([C@@H]2O[C@H](CO)[C@@H](O)[C@H]2O)c(=O)n1`, for which the cytotoxicity call is “inactive”. Next, `C[C@H]1CN([C@@H](C)CO)C(=O)Cc2cc(NC(=O)Nc3cccc4ccccc34)ccc2O[C@@H]1CN(C)Cc1ccc(-c2ccccc2)cc1`: “active”; `COc1ccc2ccccc2c1-c1c(OC)ccc2ccccc12`: “inactive”; `COc1ccc(-c2cnc3c(c2)C(=O)N([C@H](C)CO)C[C@@H](C)[C@H](CN(C)C(=O)Cc2ccncc2)O3)cc1`: “inactive”. For the molecule `C[C@@H]1CN([C@H](C)CO)C(=O)c2cc(NC(=O)Nc3cccc4ccccc34)ccc2O[C@H]1CN(C)C(=O)Nc1cccc2ccccc12`, the cytotoxicity call was “inactive”.

With `C[C@H](O)C#Cc1cnc2c(c1)C(=O)N([C@@H](C)CO)C[C@H](C)[C@H](CN(C)C(=O)CN1CCOCC1)O2`, the cytotoxicity call was “inactive”.

For `COCC(=O)Nc1ccc2c(c1)OC[C@@H](C)N(C(=O)Cc1cccnc1)C[C@@H](C)[C@@H](OC)CN(C)C2=O`, the cytotoxicity call is “inactive”. Consider `C[C@H](CO)N1C[C@H](C)[C@@H](CN(C)S(=O)(=O)c2cn(C)cn2)OCc2cn(nn2)CCCC1=O`, for which the cytotoxicity call is “inactive”. As for `C[C@@H]1CCCCO[C@H](CN(C)C(=O)CCC(F)(F)F)[C@@H](C)CN([C@H](C)CO)C(=O)c2cc(NC(=O)Cc3ccccc3)ccc2O1`, the cytotoxicity call is “inactive”. With `CCc1nc2ccc(C(=O)NCCOc3ccc(OC)cc3)cn2c1N(CC)Cc1cccc(Br)c1`, the cytotoxicity call is “inactive”.

`C[C@@H]1CN([C@@H](C)CO)S(=O)(=O)c2ccc(C#C[C@@H](C)O)cc2O[C@@H]1CN(C)C(=O)c1ccncc1`: the cytotoxicity call was “inactive”.

On to `COc1ccc(CN(C)C[C@H]2OCCCC[C@@H](C)Oc3ccc(NC(=O)c4ccccc4)cc3C(=O)N([C@H](C)CO)C[C@H]2C)cc1`, for which the cytotoxicity call is “inactive”.

As to `C[C@H]1CN([C@@H](C)CO)C(=O)Cc2cc(NC(=O)Cc3cn(C)c4ccccc34)ccc2O[C@@H]1CN(C)Cc1ccc(C(F)(F)F)cc1`, the cytotoxicity call was “active”. Turning to `C[C@@H]1CCCCO[C@H](CN(C)C(=O)C2CCCCC2)[C@@H](C)CN([C@H](C)CO)C(=O)c2cc(NC(=O)Cc3ccccc3)ccc2O1`, the cytotoxicity call was “inactive”. On to `C[C@@H]1CN([C@H](C)CO)C(=O)c2cc(NC(=O)Nc3ccc(F)cc3)ccc2O[C@@H]1CN(C)Cc1ccc(C(=O)Nc2ccccc2N)cc1`, for which the cytotoxicity call is “inactive”. Consider `NNC(=O)[C@H]1C[C@H]2C[C@@H]1C[C@@H]2C(=O)NN`, for which the cytotoxicity call was “inactive”. On to `C[C@@H]1CN([C@@H](C)CO)C(=O)c2cc(NS(=O)(=O)c3ccc(Cl)cc3)ccc2O[C@@H](C)CCCCO[C@@H]1CN(C)C(=O)Nc1ccc(C(F)(F)F)cc1`, for which the cytotoxicity call is “inactive”.

As to `C[C@H]1CN([C@@H](C)CO)C(=O)c2cc(NC(=O)Nc3ccc(F)cc3)ccc2O[C@@H]1CN(C)C(=O)Nc1ccc(C(F)(F)F)cc1`, the cytotoxicity call was “inactive”. As for `C[C@@H]1CN([C@@H](C)CO)S(=O)(=O)c2ccc(C#CC3(O)CCCC3)cc2O[C@H]1CN(C)C(=O)Nc1ccc(F)cc1`, the cytotoxicity call is “inactive”.

Consider `Cc1noc(C)c1S(=O)(=O)Nc1ccc2c(c1)C(=O)N([C@H](C)CO)C[C@H](C)[C@@H](CN(C)C(=O)Nc1cccc3ccccc13)OCCCC[C@H](C)O2`, for which the cytotoxicity call was “active”. Take `COc1ccc(S(=O)(=O)Nc2ccc3c(c2)C(=O)N([C@@H](C)CO)C[C@H](C)[C@H](CN(C)Cc2ccc(C(=O)O)cc2)OCCCC[C@H](C)O3)cc1`: the cytotoxicity call is “inactive”. In the case of `CCc1ccc(/C=C2\SC(=O)N(CCCCCCNC(=O)c3ccccc3Nc3ccc([N+](=O)[O-])c4nonc34)C2=O)cc1`, the cytotoxicity call is “active”.

`C[C@H]1CCCCO[C@H](CN(C)Cc2ccccc2)[C@@H](C)CN([C@@H](C)CO)C(=O)c2cc(NC(=O)Nc3cccc4ccccc34)ccc2O1`: the cytotoxicity call is “active”. Next, `COc1ccc(NC(=O)Nc2cccc3c2O[C@@H](CN(C)Cc2ccc(Cl)c(Cl)c2)[C@@H](C)CN([C@H](C)CO)C3=O)cc1`: “inactive”; `C[C@H]1CN([C@@H](C)CO)C(=O)c2cc(C#Cc3ccccc3F)cnc2O[C@H]1CN(C)C(=O)Cc1cccnc1`: “inactive”. With `C[C@@H]1CCCCO[C@@H](CN(C)Cc2ccc(Cl)c(Cl)c2)[C@@H](C)CN([C@H](C)CO)C(=O)c2cc(NS(=O)(=O)c3ccccc3)ccc2O1`, the cytotoxicity call is “inactive”. The result for `NS(=O)(=O)C#Cc1ccccc1` reads “active”; that for `COCC(=O)N1[C@@H]2c3ccc(C4=CCCCC4)c(=O)n3C[C@@H]2[C@@H](CO)[C@@H]1C(=O)N1CCN(C)CC1`, “inactive”; that for `COc1ccc(NC(=O)N(C)C[C@@H]2OCCCC[C@H](C)Oc3ccc(NC(=O)Nc4c(C)noc4C)cc3C(=O)N([C@@H](C)CO)C[C@H]2C)cc1`, “inactive”.

In the case of `N[C@@H]1CC[C@@H](CCn2cc(-c3cccc(F)c3)nn2)O[C@H]1CO`, the cytotoxicity call is “inactive”.

As to `O=C(C[C@H]1CC[C@@H](NS(=O)(=O)c2ccccc2)[C@H](CO)O1)NCc1ccncn1`, the cytotoxicity call was “inactive”. In the case of `COc1ccc(NC(=O)Nc2ccc3c(c2)C(=O)N([C@H](C)CO)C[C@@H](C)[C@H](CN(C)C(=O)Nc2cccc4ccccc24)O3)cc1`, the cytotoxicity call was “inactive”.

Regarding `COc1ccc(S(=O)(=O)Nc2ccc3c(c2)C(=O)N([C@H](C)CO)C[C@H](C)[C@@H](CN(C)Cc2ccc(C(F)(F)F)cc2)OCCCC[C@@H](C)O3)cc1`, the cytotoxicity call is “active”.

Regarding `Cc1ccccc1S(=O)(=O)N(C)C[C@@H]1Oc2ccc(NC(=O)Nc3cccc(C(F)(F)F)c3)cc2CC(=O)N([C@@H](C)CO)C[C@@H]1C`, the cytotoxicity call was “active”. Regarding `CC(C)NC(=O)N(C)C[C@@H]1Oc2c(NC(=O)NC3CCCCC3)cccc2C(=O)N([C@@H](C)CO)C[C@@H]1C`, the cytotoxicity call was “inactive”. The result for `CO[C@@H](CN(C)S(=O)(=O)c1cccc(Cl)c1)[C@@H](C)CN([C@@H](C)CO)S(=O)(=O)c1ccc(Cl)cc1` reads “inactive”; that for `C[C@@H]1CCCCO[C@H](CN(C)Cc2ccccc2)[C@H](C)CN([C@@H](C)CO)C(=O)c2cc(NC(=O)Nc3ccc(C(F)(F)F)cc3)ccc2O1`, “active”; that for `CC(C)NC(=O)N(C)C[C@H]1Oc2c(NS(=O)(=O)c3ccc(Cl)cc3)cccc2C(=O)N([C@@H](C)CO)C[C@H]1C`, “inactive”. `C[C@@H]1CN([C@@H](C)CO)C(=O)Cc2cc(NC(=O)Nc3ccc(F)cc3)ccc2O[C@@H]1CN(C)Cc1ccc(Oc2ccccc2)cc1`: the cytotoxicity call is “inactive”. Next, `Cc1c(CN2CCN(C(=O)[C@H](C)O)CC2)sc2c(N3CCOCC3)nc(-c3cnc(N)nc3)nc12`: “active”; `C[C@@H]1CN([C@H](C)CO)C(=O)c2cccc(NC(=O)Nc3cccc4ccccc34)c2O[C@@H]1CN(C)S(=O)(=O)c1ccc(F)cc1`: “inactive”; `Cc1noc(C)c1NC(=O)Nc1ccc2c(c1)C(=O)N([C@@H](C)CO)C[C@H](C)[C@@H](CN(C)C(=O)Nc1c(C)noc1C)OCCCC[C@H](C)O2`: “inactive”. `COc1ccc(S(=O)(=O)Nc2ccc3c(c2)C(=O)N([C@H](C)CO)C[C@H](C)[C@@H](CN(C)C(=O)Nc2c(C)noc2C)OCCCC[C@H](C)O3)cc1`: the cytotoxicity call is “inactive”. For the molecule `C[C@@H]1CCCCO[C@H](CN(C)Cc2ccc(Cl)c(Cl)c2)[C@@H](C)CN([C@H](C)CO)C(=O)c2cc(NS(=O)(=O)c3ccc(Cl)cc3)ccc2O1`, the cytotoxicity call was “inactive”. For the molecule `CCN1C(=O)CN(CC(=O)O)C1=O`, the cytotoxicity call was “inactive”. On to `Cc1noc(C)c1NC(=O)N(C)C[C@H]1Oc2c(NC(=O)Nc3ccc(C(F)(F)F)cc3)cccc2C(=O)N([C@H](C)CO)C[C@H]1C`, for which the cytotoxicity call was “inactive”. For `C[C@H]1CN([C@@H](C)CO)C(=O)c2cccc(NC(=O)Nc3ccccc3)c2O[C@H]1CN(C)Cc1ccc(C(F)(F)F)cc1`, the cytotoxicity call is “inactive”.
